Test [1] in a line: Confirmation and Secondary Assay for Modulators of Hemoglobin Beta Chain Splicing at IVS2 654 locus (AID 910).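 Further: HeLa cells stably carrying EGFP split by mutant beta-globin IVS2-654 intron; per-well total GFP intensity by laser scanning cytometry after 2-day treatment.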 A digest of the protocol:
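Readout: per-well total peak green fluorescence (488 nm ex, 500–520 nm em) from objects 5–250 µm, reflecting correct splicing of an EGFP-654 reporter. Compounds were applied for 2 days at 37 °C to overnight-plated HeLa EGFP-654 cells; controls were DMSO and 500 nM IVS2-654 PNA.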

Test [2] in a line: Confirmation and Secondary Assay for Modulators of Hemoglobin Beta Chain Splicing at IVS2 705 locus (AID 930).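 Further: HeLa cells stably expressing the EGFP-705 splicing reporter; GFP fluorescence per well restored by corrected splicing of the IVS2-705 intron in EGFP.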 The method, boiled down: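 First, HeLa EGFP-705 cells are seeded at 500/well in Optimem with 2% FCS and left overnight. Next, compound or DMSO is added for 2 days. Finally wells are laser-scanned and total peak GFP intensity scored.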
The target of test [3] is Ubiquitin carboxyl-terminal hydrolase 1 (Homo sapiens) (UniProt O94782). Put plainly: Inhibitors of USP1/UAF1: Pilot qHTS (AID 504865).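 Further: rhodamine fluorescence freed from ubiquitin-rhodamine substrate followed over time; top concentration of the series differs between compounds; nearly all actives have a fitted effect of over 35% in size.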 A digest of the protocol:
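In 50mM HEPES pH 7.8 containing 0.5mM EDTA, 1mM TCEP, 0.1 mg/ml BSA and 0.01% Tween-20, 1nM USP1/UAF1 is exposed to compound for 15 min, then Ub-Rho (150nM final) is added and fluorescence is read over time.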
On the technique in general: Quantitative high-throughput screening tests each substance at several concentrations.

Test [4] in a line: S16 Schwann cell viability assay (CellTiter-Glo assay) (AID 624031).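 Further: native untransfected S16 rat Schwann cells; nearly all actives have a fitted effect of over 70% in size.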 The method, boiled down: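 Counter-screen for cytotoxicity: parental S16 rat Schwann cells lacking the PMP22 reporters, treated 24 h with compound, viability from cellular ATP by CellTiter-Glo luminescence, normalized to DMSO (0%) and no-cell wells.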
Test [5] in a line: S16 Schwann cell PMP22 intronic element firefly luciferase assay (AID 624032). Further: nearly all actives have a fitted effect of over 30% in size. A digest of the protocol: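 Luciferase reporter of PMP22 intronic-element expression in stably transfected S16 rat Schwann cells, read by ONE-Glo luminescence after 24 h compound exposure at 37 C. Activity scaled between DMSO (0%) and positive-control PTC124; concentration-effect curves quality-classified.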

A further test relates to 7G8. Put plainly: qHTS profiling for inhibitors of Plasmodium falciparum proliferation (AID 504749). Further: nearly all actives have a fitted effect of over 60% in size. Further: potency means the concentration at half of the fitted maximal effect. The following applies: P. falciparum in erythrocytes, SYBR Green DNA, 72 h; series mostly up to 28.7 µM. A digest of the protocol: (§1)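 Infected RBCs, 0.3% parasitemia/2.5% Hct final; cpd 72 h, 37 C, 5% CO2; lysis buffer with saponin/triton/SYBR Green I, o/n RT dark; FI 485/535; norm. to artemisinin (0.29 uM) and DMSO.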

The test system of another test is AA1029. Described as above. As to conditions: P. falciparum in erythrocytes, SYBR Green DNA, 72 h; series mostly up to 28.7 µM. The method, boiled down: as §1
The subject of another test is C2A. Described as above. The following applies: P. falciparum in erythrocytes, SYBR Green DNA, 72 h; series mostly up to 28.7 µM. The method, boiled down: as §1
The next test deals with CP185. Described as above. The following applies: P. falciparum in erythrocytes, SYBR Green DNA, 72 h; series mostly up to 28.7 µM. A digest of the protocol: as §1
A further test deals with CP194. Described as above. The following applies: P. falciparum in erythrocytes, SYBR Green DNA, 72 h; series mostly up to 28.7 µM. The method, boiled down: as §1
The next test relates to CP201. The test is described as above. The following applies: P. falciparum in erythrocytes, SYBR Green DNA, 72 h; series mostly up to 28.7 µM. A digest of the protocol:
as §1

The next test relates to CP211. The description is as above. The following applies: P. falciparum in erythrocytes, SYBR Green DNA, 72 h; series mostly up to 28.7 µM. A digest of the protocol:
as §1

In a further test the test system is CP238. The description is as above. The following applies: P. falciparum in erythrocytes, SYBR Green DNA, 72 h; series mostly up to 28.7 µM. A digest of the protocol: as §1
For a further test, the system named is CP252. Described as above. As to conditions: P. falciparum in erythrocytes, SYBR Green DNA, 72 h; series mostly up to 28.7 µM. The method, boiled down:
as §1

The test system of a further test is CP262. Described as above. The following applies: P. falciparum in erythrocytes, SYBR Green DNA, 72 h; series mostly up to 28.7 µM. The method, boiled down: as §1
The next test has as its system CP297. Described as above. As to conditions: P. falciparum in erythrocytes, SYBR Green DNA, 72 h; series mostly up to 28.7 µM. A digest of the protocol:
as §1

The next test relates to CP329. The test is described as above. As to conditions: P. falciparum in erythrocytes, SYBR Green DNA, 72 h; series mostly up to 28.7 µM. A digest of the protocol:
as §1

A further test concerns ICS. Described as above. As to conditions: P. falciparum in erythrocytes, SYBR Green DNA, 72 h; series mostly up to 28.7 µM. A digest of the protocol: as §1
The next test concerns P93_24. The test is described as above. The following applies: P. falciparum in erythrocytes, SYBR Green DNA, 72 h; series mostly up to 28.7 µM. The method, boiled down: as §1
The next test deals with TAB109. The test is described as above. The following applies: P. falciparum in erythrocytes, SYBR Green DNA, 72 h; series mostly up to 28.7 µM. The method, boiled down:
as §1

Records with an inconclusive call do not appear. The source made the active and inactive calls. The call rests on the fitted dose curve; in most records, active means well fitted curve in the direction sought with a large enough effect; inconclusive means small, poorly fitted or top-dose-only effect, or another doubt; inactive means no such curve, though single readings can be large; an effect the other way counts as inactive or inconclusive.

Ubiquitin carboxyl-terminal hydrolase 1 (Homo sapiens), sequence (O94782 whole entry, looked up): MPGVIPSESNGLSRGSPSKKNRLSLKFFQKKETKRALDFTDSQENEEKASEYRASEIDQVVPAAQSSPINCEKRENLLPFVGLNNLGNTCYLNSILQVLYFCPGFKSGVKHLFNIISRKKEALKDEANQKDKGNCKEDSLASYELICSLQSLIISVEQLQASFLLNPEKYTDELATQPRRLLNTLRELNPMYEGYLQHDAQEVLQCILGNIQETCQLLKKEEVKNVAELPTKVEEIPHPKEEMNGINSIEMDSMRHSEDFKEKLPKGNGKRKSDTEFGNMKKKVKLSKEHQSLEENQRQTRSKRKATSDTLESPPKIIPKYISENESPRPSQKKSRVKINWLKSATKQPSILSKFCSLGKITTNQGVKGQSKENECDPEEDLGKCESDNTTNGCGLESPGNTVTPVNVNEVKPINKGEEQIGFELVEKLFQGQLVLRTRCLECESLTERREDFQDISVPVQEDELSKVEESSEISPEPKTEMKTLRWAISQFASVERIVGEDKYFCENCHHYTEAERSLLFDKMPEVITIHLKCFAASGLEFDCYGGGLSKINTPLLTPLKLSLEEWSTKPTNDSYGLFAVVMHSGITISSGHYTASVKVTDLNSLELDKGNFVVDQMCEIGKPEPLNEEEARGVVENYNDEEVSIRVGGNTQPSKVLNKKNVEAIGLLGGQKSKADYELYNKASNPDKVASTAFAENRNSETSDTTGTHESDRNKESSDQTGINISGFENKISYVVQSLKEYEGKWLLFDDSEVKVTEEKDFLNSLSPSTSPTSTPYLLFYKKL

On to `CN(C)C(=O)c1ccc(-c2nc(Nc3ccc(F)cc3)c3ccccc3n2)cc1`, for which the compound was called inactive in [1] and in [2].

Turning to `N[C@@H](Cc1ccccc1)C(=O)O`, the call in test [1] and in test [2] was inactive. Also, the Potency entry (in test [3]; in test [4]; in test [5]; in the test on 7G8; in the test with AA1029; with C2A) was “inactive” throughout. For the same compound, the Potency entry in the test on CP185, in the test with CP194, in the test on CP201, with CP211, with CP238 and with CP252 was “inactive” each time. Further, the Potency result in the test on CP262, with CP297, with CP329, in the test on ICS, in the test on P93_24 and in the test with TAB109 was “inactive” throughout.

With `O=C(O)[C@@H](O)[C@@H](O)[C@H](O)[C@H](O)CO`, the Potency result (in test [3]; in [4]; in test [5]; in the test with AA1029; with C2A; in the test on CP185) was “inactive” in each case. Further, the Potency result in the test on CP194, with CP201, in the test on CP211, with CP238, in the test on CP252 and with CP262 was “inactive” in each case. Moreover, the Potency result with CP297 and in the test with CP329 was “inactive” throughout. The Potency was 2 µM (active) in the test on 7G8, 2.24 µM (active) in the test on ICS, 10 µM (active) with P93_24 and 10 µM (active) in the test on TAB109.

As for `C[C@]12CC[C@H]3c4ccc(O)cc4CC[C@@H]3[C@H]1CC[C@@H]2OP(=O)(O)O`, the Potency result (in test [3]; in test [4]; in test [5]; in the test with 7G8; in the test on AA1029; with C2A) was “inactive” each time. The Potency result with CP185, in the test with CP194, in the test with CP201, in the test with CP211, in the test with CP238 and in the test on CP252 was “inactive” in each case. Besides, the Potency result with CP262, in the test with CP297, in the test on CP329, in the test with ICS, with P93_24 and with TAB109 was “inactive” throughout.

Source of the values: PubChem BioAssay (NCATS).
